In all, about 5,500 compounds went through this assay and about 2,000 (36%) were called active. Another 18% or so got no clear call; they are omitted. No stated cut-off is given here; in the data, active means normalized growth mostly below about 0.91 (no sharp cut-off); inconclusive means no clear call, values can overlap the other calls; inactive means mostly above about 0.92. The list shows a part of the results.
Test: chemical genetic growth profiling, strain panel (AID 1159580);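 further: tested at 20 µM; growth read once vehicle control cultures reached saturation at 30 °C; 1 = growth at the plate median or of vehicle wells; lower values mean less growth of the strain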
Settings: growth OD

Measured: normalized growth

O=C1C(Cl)=C(Cl)C(=O)C(Cl)=C1Cl
inactive: S. cerevisiae deletion strains, locus YKR026C, strain gcn3, hits give low values 0.987 | S. cerevisiae deletion strains, locus YKR091W, strain srl3, hits give low values 0.99 | S. cerevisiae deletion strains, locus YLL001W, strain dnm1, hits give low values 0.958 | S. cerevisiae deletion strains, locus YLL026W, hits give low values 0.98 | S. cerevisiae deletion strains, locus YLL041C, strain sdh2, hits give low values 0.988 | S. cerevisiae deletion strains, locus YLR058C, strain SHM2, hits give low values 0.966 | S. cerevisiae deletion strains, locus YLR258W, strain gsy2, hits give low values 0.978 | S. cerevisiae deletion strains, locus YLR320W, strain mms22, hits give low values 0.92 | S. cerevisiae deletion strains, locus YLR342W, strain FKS1, hits give low values 0.935 | S. cerevisiae deletion strains, locus YLR357W, strain rsc2, hits give low values 0.86 | S. cerevisiae deletion strains, locus YLR370C, strain arc18, hits give low values 0.919 | S. cerevisiae deletion strains, locus YLR384C, strain iki3, hits give low values 0.966 | S. cerevisiae deletion strains, locus YML032C, strain rad52, hits give low values 0.912 | S. cerevisiae deletion strains, locus YMR058W, strain fet3, hits give low values 0.909 | S. cerevisiae deletion strains, locus YMR129W, hits give low values 0.957 | S. cerevisiae deletion strains, locus YMR205C, strain PFK2, hits give low values 0.932 | S. cerevisiae deletion strains, locus YMR231W, strain pep5, hits give low values 0.971 | S. cerevisiae deletion strains, locus YNL322C, strain KRE1 (second series), hits give low values 0.924 | S. cerevisiae deletion strains, locus YNR049C, strain mso1, hits give low values 0.989 | S. cerevisiae deletion strains, locus YOL012C, strain htz1 0.457 | S. cerevisiae deletion strains, locus YOL147C, strain pex11, hits give low values 0.986 | S. cerevisiae deletion strains, locus YOR001W, strain rrp6, hits give low values 0.915 | S. cerevisiae deletion strains, locus YOR080W, strain dia2, hits give low values 0.98 | S. cerevisiae deletion strains, locus YOR144C, strain elg1, hits give low values 0.985 | S. cerevisiae deletion strains, locus YOR265W, strain rbl2, hits give low values 0.959 | S. cerevisiae deletion strains, locus YOR270C, strain vph1, hits give low values 0.977 | S. cerevisiae deletion strains, locus YOR290C, strain snf2, hits give low values 0.941 | S. cerevisiae deletion strains, locus YPL078C, strain atp4, hits give low values 0.964 | S. cerevisiae deletion strains, locus YPL240C, strain hsp82, hits give low values 0.979 | S. cerevisiae deletion strains, locus YPL241C, strain CIN2, hits give low values 0.995
active: S. cerevisiae deletion strains, locus YKL009W, strain mrt4, hits give low values 1.17 [resistant] | S. cerevisiae deletion strains, locus YKL068W, hits give low values 0.12 | S. cerevisiae deletion strains, locus YKL085W, strain MDH1 (second series), hits give low values 0.0519 | S. cerevisiae deletion strains, locus YKL085W, strain MDH1, hits give low values 0.0519 | S. cerevisiae deletion strains, locus YKL160W, strain elf1, hits give low values 0.901 | S. cerevisiae deletion strains, locus YKL190W, strain CNB1, hits give low values 0.629 | S. cerevisiae deletion strains, locus YKR001C, strain vps1, hits give low values 0.094 | S. cerevisiae deletion strains, locus YLR027C, strain aat2, hits give low values 0.899 | S. cerevisiae deletion strains, locus YLR039C, strain RIC1, hits give low values 0.275 | S. cerevisiae deletion strains, locus YLR102C, strain apc9, hits give low values 0.254 | S. cerevisiae deletion strains, locus YLR113W, strain HOG1, hits give low values 0.145 | S. cerevisiae deletion strains, locus YLR221C, strain rsa3, hits give low values 0.855 | S. cerevisiae deletion strains, locus YLR262C, strain YPT6 (second series), hits give low values 0.703 | S. cerevisiae deletion strains, locus YLR262C, strain YPT6, hits give low values 0.168 | S. cerevisiae deletion strains, locus YLR268W, strain sec22, hits give low values 0.256 | S. cerevisiae deletion strains, locus YLR330W, strain CHS5, hits give low values 0.129 | S. cerevisiae deletion strains, locus YLR342W, strain FKS1 (second series), hits give low values 0.243 | S. cerevisiae deletion strains, locus YLR371W, strain rom2, hits give low values 0.151 | S. cerevisiae deletion strains, locus YLR418C, strain cdc73, hits give low values 0.292 | S. cerevisiae deletion strains, locus YML016C, strain PPZ1, hits give low values 0.776 | S. cerevisiae deletion strains, locus YML120C, strain ndi1, hits give low values 0.9 | S. cerevisiae deletion strains, locus YML124C, strain tub3, hits give low values 0.708 | S. cerevisiae deletion strains, locus YMR078C, strain ctf18, hits give low values 0.551 | S. cerevisiae deletion strains, locus YMR125W, strain sto1, hits give low values 0.792 | S. cerevisiae deletion strains, locus YMR223W, strain ubp8, hits give low values 0.182 | S. cerevisiae deletion strains, locus YMR263W, strain SAP30, hits give low values 0.794 | S. cerevisiae deletion strains, locus YMR307W, strain GAS1, hits give low values 0.112 | S. cerevisiae deletion strains, locus YNL067W, strain RPL9B, hits give low values 0.63 | S. cerevisiae deletion strains, locus YNL071W, strain lat1, hits give low values 0.824 | S. cerevisiae deletion strains, locus YNL128W, strain TEP1, hits give low values 0.341 | S. cerevisiae deletion strains, locus YNL153C, strain GIM3, hits give low values 0.814 | S. cerevisiae deletion strains, locus YNL183C, strain NPR1, hits give low values 0.0843 | S. cerevisiae deletion strains, locus YNL209W, strain ssb2, hits give low values 0.888 | S. cerevisiae deletion strains, locus YNL233W, strain BNI4, hits give low values 0.17 | S. cerevisiae deletion strains, locus YNL248C, strain rpa49, hits give low values 0.884 | S. cerevisiae deletion strains, locus YNL250W, strain rad50, hits give low values 0.0728 | S. cerevisiae deletion strains, locus YNL271C, strain bni1, hits give low values 0.0654 | S. cerevisiae deletion strains, locus YNL298W, strain CLA4, hits give low values 0.0642 | S. cerevisiae deletion strains, locus YNL307C, strain MCK1, hits give low values 0.206 | S. cerevisiae deletion strains, locus YNL322C, strain KRE1, hits give low values 0.849 | S. cerevisiae deletion strains, locus YNR052C, strain pop2, hits give low values 0.911 | S. cerevisiae deletion strains, locus YOL006C, strain TOP1, hits give low values 0.357 | S. cerevisiae deletion strains, locus YOR061W, strain CKA2, hits give low values 0.617 | S. cerevisiae deletion strains, locus YOR069W, strain VPS5, hits give low values 0.577 | S. cerevisiae deletion strains, locus YOR070C, strain gyp1, hits give low values 0.917 | S. cerevisiae deletion strains, locus YOR083W, strain WHI5, hits give low values 0.871 | S. cerevisiae deletion strains, locus YOR106W, strain vam3, hits give low values 0.856 | S. cerevisiae deletion strains, locus YOR136W, strain idh2, hits give low values 0.307 | S. cerevisiae deletion strains, locus YOR184W, strain ser1, hits give low values 0.195 | S. cerevisiae deletion strains, locus YOR231W, strain MKK1, hits give low values 0.124 | S. cerevisiae deletion strains, locus YOR316C, strain cot1, hits give low values 0.677 | S. cerevisiae deletion strains, locus YPL051W, strain arl3, hits give low values 0.841 | S. cerevisiae deletion strains, locus YPL055C, strain LGE1, hits give low values 0.408 | S. cerevisiae deletion strains, locus YPL106C, strain sse1, hits give low values 0.838 | S. cerevisiae deletion strains, locus YPL256C, strain CLN2, hits give low values 0.132 | S. cerevisiae deletion strains, locus YPR119W, strain clb2, hits give low values 0.444 | S. cerevisiae deletion strains, locus YPR141C, strain kar3, hits give low values 0.11 | S. cerevisiae deletion strains, locus YPR163C, strain tif3, hits give low values 0.321 | S. cerevisiae deletion strains, locus YPR167C, strain met16, hits give low values 0.176 | S. cerevisiae deletion strains, strain wtn01, hits give low values 0.32 | S. cerevisiae strains, strain wild type, hits give low values 0.423

— PubChem BioAssay AID1159580 (chemical genetic matrix, 2015)
